# Laboratory results from PubChem BioAssay (Tox21).
# Inconclusive results are not listed. Entries that show only a call come without a potency. Activity calls are given as the source filed them. Unless noted, the call rests on the fitted dose curve.
# Molecular target: Thyrotropin receptor (Homo sapiens) (UniProt P16473)
# Assay: qHTS assay to identify small molecule antagonists of the thyroid stimulating hormone receptor (TSHR) signaling pathway (AID 1259385); further: nearly all actives have a fitted effect of over 20% in size
# Details: TSHR-HEK293 cAMP HTRF, TSH-stimulated antagonist mode; series mostly up to 92.4 µM
# Outline: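 Antagonist mode: compound-treated TSHR-expressing HEK293 cells were stimulated with 1.5 ng/mL TSH (final) in presence of Ro20-1724 for 30 min at RT. HTRF cAMP detection after 1 h; each compound tested at 15 concentrations, triplicate.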
# Thyrotropin receptor (Homo sapiens), sequence (P16473 whole entry, looked up): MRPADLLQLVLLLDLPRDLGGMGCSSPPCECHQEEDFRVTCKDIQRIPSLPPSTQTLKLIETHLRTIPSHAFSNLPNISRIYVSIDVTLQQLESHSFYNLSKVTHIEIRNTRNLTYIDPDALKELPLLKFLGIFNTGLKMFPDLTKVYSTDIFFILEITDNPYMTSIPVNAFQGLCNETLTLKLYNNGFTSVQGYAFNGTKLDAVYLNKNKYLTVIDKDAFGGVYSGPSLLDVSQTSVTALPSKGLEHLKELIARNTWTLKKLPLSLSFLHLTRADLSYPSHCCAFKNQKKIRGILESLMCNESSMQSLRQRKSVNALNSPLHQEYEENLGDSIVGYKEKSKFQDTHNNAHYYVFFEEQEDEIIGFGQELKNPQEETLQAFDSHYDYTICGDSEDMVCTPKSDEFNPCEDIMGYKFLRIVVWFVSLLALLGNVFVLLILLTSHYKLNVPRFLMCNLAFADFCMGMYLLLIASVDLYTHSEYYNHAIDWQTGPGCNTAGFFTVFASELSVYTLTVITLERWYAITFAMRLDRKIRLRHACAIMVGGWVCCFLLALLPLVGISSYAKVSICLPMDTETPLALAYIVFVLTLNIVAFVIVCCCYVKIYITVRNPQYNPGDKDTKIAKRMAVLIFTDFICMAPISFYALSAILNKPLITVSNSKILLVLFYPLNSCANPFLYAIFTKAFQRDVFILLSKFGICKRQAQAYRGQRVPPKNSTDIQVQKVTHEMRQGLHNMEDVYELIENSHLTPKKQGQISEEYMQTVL
SMILES,Potency,"activity change, negative = inhibition"
CCn1nc(Cc2ccccc2)cc1C1CCN(C[C@H]2C[C@H](N(C)[C@@H](C(=O)O)C(C)C)C[C@@H]2c2cccc(F)c2)CC1,inactive,
Cc1c(Nc2ncccc2C(=O)O)cccc1C(F)(F)F,inactive,
O=Cc1ccc(Cl)c([N+](=O)[O-])c1,inactive,
CC(=O)OCC(=O)[C@@]1(O)CC[C@H]2[C@@H]3CCC4=CC(=O)C=C[C@]4(C)[C@@]3(F)[C@@H](O)C[C@@]21C,inactive,
CO[C@@H]1COCC[C@@H]1N[C@@H]1CC[C@@](C(=O)N2CCc3ncc(C(F)(F)F)cc3C2)(C(C)C)C1,inactive,
O=C1c2ccccc2C(=O)C1c1ccc2cc(S(=O)(=O)O)cc(S(=O)(=O)O)c2n1,inactive,
Clc1cc(Cl)c2c(c1)N=C1CCCCCN1C2,inactive,
O=C1c2ccccc2C(=O)C1c1ccc2ccccc2n1,inactive,
COc1ccc(/C=C/S(=O)(=O)NC(=O)c2ccc(C)cc2Cl)cc1,inactive,
CCCCCCCCOCCCN,inactive,
CC1=CC(=C(c2ccc(N)cc2)c2ccc(N)cc2)C=CC1=N,,0.722% [at 8.39 µM] (inactive)
O=C(O)c1ccc(O)c(O)c1,inactive,
CC(=O)Oc1cccc2c1C(=O)c1c(OC(C)=O)cc(C(=O)O)cc1C2=O,inactive,
CC(C)NC(=O)c1ccccc1N,inactive,
CC1=C(C)C(=O)C(CCCCC#CCCCC#CCO)=C(C)C1=O,inactive,
CC(C)C/C=C(\C=O)c1ccccc1,inactive,
CC(=O)c1ccc(Cl)c(Cl)c1Cl,inactive,
COC(=O)C(C)(C)C,inactive,
C/C(=C\C(C)CC(C)CC(C)C)C1CC(=O)OC1=O (centres undefined),inactive,
O=C(O)c1cccc(C(=O)O)c1C(=O)O,inactive,
NC(=O)c1ccccc1C(N)=O,inactive,
Cc1cccc(C)c1NC(=O)CN1CCCC1,inactive,
O=C(NC1CCN(CCc2c[nH]c3ccccc23)CC1)c1ccccc1,inactive,
Nc1cccc2c(=O)[nH][nH]c(=O)c12,inactive,
Oc1ccc(CCNCCCCCCNCCc2ccccc2)cc1O,inactive,
CCN(CC)CC(=O)OCC(=O)[C@@]1(O)CC[C@H]2[C@@H]3CCC4=CC(=O)CC[C@]4(C)[C@H]3[C@@H](O)C[C@@]21C,inactive,

# Test system: not listed separately
# Assay: qHTS assay to identify small molecule agonists of the estrogen receptor alpha (ER-alpha) signaling pathway in the presence of an antagonist - cell viability counter screen (AID 1259386; active means well fitted cell-killing curve with a large enough effect in the repeat runs;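 further: cells exposed to compounds for 22 h at 37 °C before the viability read; nearly all actives have a fitted effect of over 30% in size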; further: potency means the concentration at half of the fitted maximal effect)
# Details: VM7Luc4E2 viability, CellTiter-Fluor fluorescence, 22 h; series mostly up to 92.4 µM
# Outline: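 Fluorescent CellTiter-Fluor viability signal from VM7Luc4E2 cells, with the reagent added during the final hour of a 22hr compound exposure at 37C in the presence of 10.0nM ICI-182,780.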
row,SMILES,Potency
1,CCn1nc(Cc2ccccc2)cc1C1CCN(C[C@H]2C[C@H](N(C)[C@@H](C(=O)O)C(C)C)C[C@@H]2c2cccc(F)c2)CC1,inactive
2,Cc1c(Nc2ncccc2C(=O)O)cccc1C(F)(F)F,inactive
3,O=Cc1ccc(Cl)c([N+](=O)[O-])c1,inactive
4,CC(=O)OCC(=O)[C@@]1(O)CC[C@H]2[C@@H]3CCC4=CC(=O)C=C[C@]4(C)[C@@]3(F)[C@@H](O)C[C@@]21C,inactive
5,CO[C@@H]1COCC[C@@H]1N[C@@H]1CC[C@@](C(=O)N2CCc3ncc(C(F)(F)F)cc3C2)(C(C)C)C1,inactive
6,CCCCCCCCS,inactive
7,O=C1c2ccccc2C(=O)C1c1ccc2cc(S(=O)(=O)O)cc(S(=O)(=O)O)c2n1,26.3 µM (active)
8,S=c1[nH][nH]c(=S)s1,inactive
9,CC(C)(O)C(=O)O,inactive
10,CC(C(=O)O)c1ccc(/C=C2\CCCCC2=O)cc1 (centres undefined),inactive
11,Cc1c(Cl)cccc1[N+](=O)[O-],inactive
12,O=C(O)c1ccc(O)c(O)c1,inactive
13,CC(=O)Oc1cccc2c1C(=O)c1c(OC(C)=O)cc(C(=O)O)cc1C2=O,29.8 µM (active)
14,CC(C)NC(=O)c1ccccc1N,inactive
15,CC(=O)c1cccnc1,inactive
16,CC(=O)c1ccc(Cl)c(Cl)c1Cl,inactive
17,[O-][n+]1ccc(Cl)cc1,inactive
18,COC(=O)C(C)(C)C,inactive
19,C/C(=C\C(C)CC(C)CC(C)C)C1CC(=O)OC1=O (centres undefined),inactive
20,O=C(O)c1cccc(C(=O)O)c1C(=O)O,inactive
21,C[C@H](CN1CCCC1)C(=O)c1ccc(C(F)(F)F)cc1,inactive
22,CCc1cnc(C(=O)O)c(C(=O)O)c1,inactive
23,NC(=O)c1ccccc1C(N)=O,inactive
24,Cc1cccc(C)c1NC(=O)CN1CCCC1,inactive
25,O=C(O)c1ccc2cc(O)ccc2c1,inactive
26,Nc1cccc2c(=O)[nH][nH]c(=O)c12,inactive
27,CCC(CC)C(=O)O,inactive
28,SCCOCCOCCS,inactive
29,C=CC(C)(O)CC/C=C(/C)CCC=C(C)C (centres undefined),inactive
30,CCN(CC)CC(=O)OCC(=O)[C@@]1(O)CC[C@H]2[C@@H]3CCC4=CC(=O)CC[C@]4(C)[C@H]3[C@@H](O)C[C@@]21C,inactive

# Molecular target: Progesterone receptor (Homo sapiens) (UniProt P06401)
# Sequence (P06401 whole entry, looked up): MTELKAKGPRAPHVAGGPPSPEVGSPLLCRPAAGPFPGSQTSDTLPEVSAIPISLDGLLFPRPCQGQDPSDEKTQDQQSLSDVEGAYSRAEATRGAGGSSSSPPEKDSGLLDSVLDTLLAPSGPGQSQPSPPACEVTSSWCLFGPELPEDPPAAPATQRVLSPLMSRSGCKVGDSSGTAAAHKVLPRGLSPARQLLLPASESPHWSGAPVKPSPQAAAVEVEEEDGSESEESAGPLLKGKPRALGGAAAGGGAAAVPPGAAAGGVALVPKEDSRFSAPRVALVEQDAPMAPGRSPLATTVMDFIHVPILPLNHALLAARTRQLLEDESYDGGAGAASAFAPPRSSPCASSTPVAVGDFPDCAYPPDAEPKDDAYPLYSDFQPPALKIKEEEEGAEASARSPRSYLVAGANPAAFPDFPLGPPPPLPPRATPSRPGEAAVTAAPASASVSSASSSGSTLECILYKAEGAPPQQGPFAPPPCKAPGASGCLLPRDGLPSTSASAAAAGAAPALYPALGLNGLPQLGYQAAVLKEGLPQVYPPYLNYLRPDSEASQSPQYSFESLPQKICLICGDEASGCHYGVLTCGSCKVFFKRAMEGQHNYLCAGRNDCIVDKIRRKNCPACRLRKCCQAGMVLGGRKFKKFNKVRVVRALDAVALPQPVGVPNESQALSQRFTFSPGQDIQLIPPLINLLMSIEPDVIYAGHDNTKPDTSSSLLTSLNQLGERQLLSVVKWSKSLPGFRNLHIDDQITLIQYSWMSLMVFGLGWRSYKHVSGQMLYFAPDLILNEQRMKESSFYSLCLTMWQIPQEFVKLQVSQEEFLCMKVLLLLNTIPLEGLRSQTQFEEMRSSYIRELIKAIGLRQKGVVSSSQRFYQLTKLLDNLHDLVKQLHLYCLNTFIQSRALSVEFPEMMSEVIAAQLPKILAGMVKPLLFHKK
# Assay: qHTS assay to identify small molecule agonists of the progesterone receptor (PR) signaling pathway (AID 1346784); further: nearly all actives have a fitted effect of over 30% in size; further: potency means the concentration at half of the fitted maximal effect
# Details: PR-UAS-bla HEK293T, beta-lactamase FRET ratio, 16 h; series mostly up to 92.4 µM
# Outline: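 Fluorescence from LiveBLAzer B/G FRET substrate cleavage (2 hr, RT) reported PR activation in PR-UAS-bla HEK 293T cells treated 16 hr at 37C/5% CO2 with compounds; medium contained 2% charcoal-stripped FBS.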
row,SMILES,Potency
1,CCCCCCCCS,inactive
2,Clc1cc(Cl)c2c(c1)N=C1CCCCCN1C2,inactive
3,O=C1c2ccccc2C(=O)C1c1ccc2ccccc2n1,inactive
4,COc1ccc(/C=C/S(=O)(=O)NC(=O)c2ccc(C)cc2Cl)cc1,inactive
5,CCCCCCCCOCCCN,inactive
6,S=c1[nH][nH]c(=S)s1,inactive
7,CC(C)(O)C(=O)O,inactive
8,CC(C(=O)O)c1ccc(/C=C2\CCCCC2=O)cc1 (centres undefined),inactive
9,CC1=CC(=C(c2ccc(N)cc2)c2ccc(N)cc2)C=CC1=N,0.39 µM (active)
10,Cc1c(Cl)cccc1[N+](=O)[O-],inactive
11,CC1=C(C)C(=O)C(CCCCC#CCCCC#CCO)=C(C)C1=O,inactive
12,CC(=O)c1cccnc1,inactive
13,CC(C)C/C=C(\C=O)c1ccccc1,inactive
14,[O-][n+]1ccc(Cl)cc1,inactive
15,C/C(=C\C(C)CC(C)CC(C)C)C1CC(=O)OC1=O (centres undefined),inactive
16,C[C@H](CN1CCCC1)C(=O)c1ccc(C(F)(F)F)cc1,inactive
17,CCc1cnc(C(=O)O)c(C(=O)O)c1,inactive
18,O=C(NC1CCN(CCc2c[nH]c3ccccc23)CC1)c1ccccc1,inactive
19,O=C(O)c1ccc2cc(O)ccc2c1,inactive
20,CCC(CC)C(=O)O,inactive
21,SCCOCCOCCS,inactive
22,Oc1ccc(CCNCCCCCCNCCc2ccccc2)cc1O,inactive
23,C=CC(C)(O)CC/C=C(/C)CCC=C(C)C (centres undefined),inactive
